Bioassay records from PubChem.
KKLEB tox: cytotoxicity in KKLEB CF airway cells, primary screen, cytotoxicity control for CF NF-kB inhibitor project, cell-based, uHTS, fluorescence assay plates; KKLEB CF airway cells viability, ATPlite luminescence, overnight; active compounds read low; cells stimulated with P. aeruginosa culture filtrate; activity change (cytotoxicity), % at 5 µM; actives 0.36% (n = 360,000); AID 602141, 2011;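 active = corrected activity change at or below -50% at 5 µM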
HIF-2a block: HIF-2a reporter inhibitors, primary screen, luminescence, 786-0 RCC cells; actives 0.72% (n = 360,000); AID 624352, 2012; inhibition, % at 18.8 µM; 786-0 RCC cells HIF-2a reporter, luciferase luminescence, overnight;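 active = inhibition of the luminescence signal of 40% or more relative to plate controls, in a single-dose primary screen at 18.75 µM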
CF NFkB inh: inhibitors of PAF-induced NF-kB signaling, primary screen, cell-based, GFP fluorescence, uHTS. AID 588850, 2011. actives 0.86% (n = 360,000). inhibition, % at 5 µM. KKLEB NF-kB-GFP reporter, GFP fluorescence overnight;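 active = at least 50% inhibition at 5 µM, scaled per plate between neutral and stimulator controls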;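 note: PAF is a Pseudomonas aeruginosa culture filtrate used as stimulus; plate controls were PAF-stimulated DMSO wells for no effect and unstimulated DMSO wells for full effect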
TRPM1 prom inh: inhibitors of MITF-dependent TRPM1 promoter reporter, primary screen, cell-based, SK-MEL-5, single point, luciferase. SK-MEL-5 TRPM1 promoter luciferase, 24 h. inhibition, % at 12.5 µM. actives 0.83% (n = 330,000). AID 488899, 2010;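 active = mean inhibition across replicates of 60% or more, whatever share of single replicates reaches that level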
CHOP inh: inhibitors of CHOP promoter induction, primary screen, cell-based, unfolded protein response, luciferase reporter. AID 2732, 2010. actives 3.8% (n = 220,000). CHO-K1 CHOP-promoter luciferase, tunicamycin-induced, 15-18 h. inhibition, % at 10 µM;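 active = compounds that reduced the stress-induced luciferase reporter signal by more than about 70% of percent inhibition, limit read from the data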;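 note: 0% = tunicamycin plus vehicle and 100% = wells without tunicamycin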
Peg3 prom inh: Peg3 promoter-driven luciferase inhibitors, primary screen, cell-based, HeLa, luciferase luminescence. inhibition, % at 20 µM. AID 588405, 2011. actives 1.7% (n = 360,000). HeLa PEG-Prom luciferase reporter, overnight;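 active = inhibition of at least 50% at 20 µM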
* marks the source's active call; other numbers are inactive results; · = no result given. Shown are actives, neighbours in structure and some others; about 4.3% of the full set was active somewhere.

SMILES	KKLEB tox	HIF-2a block	CF NFkB inh	TRPM1 prom inh	CHOP inh	Peg3 prom inh
COc1ccc(/C=C2\CCC(C3CCCC3)C2=O)cc1 (stereo unspecified)	-1	-248	7	-91	·	-308
S=c1[nH]cnc2sc(Nc3ccccc3)nc12	-2	-91	-9	-8	-181	-64
O/N=C/c1cc(Br)cc(Br)c1OCc1ccccc1	-5	-2	20	1	92*	-4
CCOC(=O)Cn1nc(C)c(NC(=O)COc2ccc(OC)cc2)c1C	15	7	-5	6	-1	17
COc1ccccc1C1CCCN1Cc1nc(-c2ccc(C)s2)oc1C (stereo unspecified)	9	-9	1	4	34	22
CN(C)CCCNC(=O)c1ccc(Cl)c(S(=O)(=O)N2CCCCCC2)c1	2	18	1	-13	·	91*
N#C/C(=N\Nc1cccc(C(F)(F)F)c1)C(=O)c1csc(-c2cccnc2)n1	-40	-29	53*	4	7	26
COC(=O)C1=C(C)N(Cc2ccccc2)C(=NCc2ccc(OC)cc2)N[C@H]1c1ccccc1	-2	6	-14	3	·	69*
O=C(NC1C2CC3CC(C2)CC1C3)C1CCCCC1 (stereo unspecified)	3	27	-10	1	·	12
c1ccc(CN2CCN(c3ncnc4c3[nH]c3ccccc34)CC2)cc1	-1	24	-2	49	87*	56*
CCC(C)Sc1cc(-c2nc3ccc(C)cn3c2NCc2ccccc2)ccc1OC (stereo unspecified)	-32	-120	58*	53	·	96*
Fc1ccc2nncc(SCc3ccccc3Cl)c2c1	-2	-6	-16	-7	·	34
CCCc1c(Cc2cccc(F)c2)ncn1Cc1cccc(-c2ccccc2)c1	·	2	·	·	·	·
O=C(Nc1ccccc1)N1CCC(O)(c2cccc(C(F)(F)F)c2)CC1	10	23	2	10	·	20
CC(C)(C)c1ccc(NC(=O)CNC2CCCc3ccccc32)cc1 (stereo unspecified)	0	2	5	2	91*	8
CN1CCN(C(=O)OC2CC3CC2[C@H]2CCCCN2C3=O)CC1 (stereo partly specified)	·	-9	·	·	·	·
C/C(CC(=O)Nc1cccc(Cl)c1Cl)=N\NC(=O)c1ccccc1N	6	-26	2	31	40	-12
CCN(CC)CCCN(C(=O)c1ccco1)c1nc(-c2ccc(C)cc2)cs1	-15	10	21	0	-8	57*
N#Cc1ccccc1C[C@H](N)C(=O)NC[C@H]1O[C@@H](n2cnc3c(N)ncnc32)[C@H](O)[C@@H]1O	1	13	-3	·	·	7
O=C(Cn1c2ccccc2c(=O)c2ccccc21)N/N=C/c1ccc(N2CCCC2)c([N+](=O)[O-])c1	-1	1	-9	89*	17	91*
CN(Cc1ccco1)C(=O)[C@H](Cc1ccccc1)NC(=O)CC[C@H]1O[C@@H](n2ccc(=O)[nH]c2=O)[C@H](O)[C@@H]1O	13	-3	-19	·	·	12
COc1ccc(-n2cc(-c3ccccc3)c3c(NCCCN4CCOCC4)ncnc32)cc1	-8	24	4	4	5	25
Cc1ccc(C(C(=O)NC2CCCCC2)N(C(=O)c2csnn2)C2CC2)cc1 (stereo unspecified)	1	-2	-12	-14	·	-24
O=C(CSc1n[nH]c(-c2ccccn2)n1)Nc1ccc(Cl)cc1	-1	16	10	22	·	53*
CC1=CC(C)(C)N2C(=O)C(=Nc3ccc(O)cc3)c3cccc1c32	9	9	13	78*	7	10
SMILES	KKLEB tox	HIF-2a block	CF NFkB inh	TRPM1 prom inh	CHOP inh	Peg3 prom inh
CCOC(=O)c1cnc(-n2nc(C)cc2C)nc1NCc1ccc2c(c1)OCO2	-10	9	-10	11	87*	17
CC(C)OC(=O)c1cc2c(ccn2C)n1CC(=O)N1CCC(Cc2ccccc2)CC1	-4	15	-16	6	70*	27
O=C(CSc1nc2scc(-c3ccco3)c2c(=O)n1-c1ccccc1)NCC1CCCO1 (stereo unspecified)	3	9	4	-10	100*	22
O=C(Cn1cnc2c(cnn2-c2ccccc2)c1=O)N1CCOCC1	13	7	-4	-5	15	6
CNc1ccc(Cl)cc1S(=O)(=O)c1ccccc1[N+](=O)[O-]	-7	2	22	·	·	2
COC(=O)C1=C(C)N(CC2CC2)C(=NCc2cccc(C(F)(F)F)c2)N[C@H]1c1ccccc1	-1	6	8	14	·	31
O=C1c2cccc3c(N4CCCCC4)ccc(c23)C(=O)N1c1cccc(O)c1	10	-193	-18	-25	72*	-124
O=C(/C=C/c1ccccc1)NCCS(=O)(=O)N1CCN(c2ccc(F)cc2)CC1	-8	9	19	4	·	11
CC1(C(=O)Nc2cccnc2)Cc2c(-c3cccc(C(F)(F)F)c3)ccnc2O1 (stereo unspecified)	2	19	12	·	·	38
COc1cccc2c1C(=O)c1c(O)c3c(c(O)c1C2=O)C[C@@](O)(C(C)=O)C[C@@H]3O[C@H]1C[C@H](N)[C@H](O)[C@H](C)O1	-47	26	66*	96*	·	89*
C[C@H]1CN(S(=O)C(C)(C)C)[C@H](CCO)/C1=C\CCO (stereo partly specified)	8	-3	-25	-2	·	6
Cc1cc(-c2nnc(SCC(=O)Nc3cccc(F)c3)n2N)n[nH]1	-19	-28	-7	-1	·	-3
NC(CO)c1csc(NC(=O)Nc2cccc(Cl)c2)n1 (stereo unspecified)	4	-17	-5	·	·	-3
CCOC(=O)c1ccc(NC(=O)CN(C)S(=O)(=O)c2ccc(OC)cc2)cc1	7	10	-11	3	5	-3
O=c1[nH]c(CN2CCc3ccccc32)nc2scc(-c3cccs3)c12	10	-2	8	15	88*	2
O=C(C=Cc1cccnc1)c1ccccc1	6	-25	-10	40	·	79*
CC(=O)c1c(C)[nH]c(C(=O)NCC2CCCCC2)c1C	0	-130	-8	-40	·	-85
Cc1ccc([N+](=O)[O-])cc1N=Nc1c(-c2ccc([N+](=O)[O-])cc2)[nH]n(C(N)=S)c1=O	-44	-29	-27	64*	78*	48
Cc1ccc(OCCN2CCC2(C)C(=O)Nc2ccc3c(c2)OCCO3)cc1 (stereo unspecified)	-11	-5	-1	·	·	-3
O=C(C=Cc1ccccn1)c1ccccc1O	-5	-9	25	88*	·	98*
O=C(CN1C(=O)COc2ccc(Cl)cc21)Nc1ccccn1	1	4	18	4	·	14
Cc1cc(C)n(-c2ccc3cccc(NS(C)(=O)=O)c3n2)n1	3	14	10	62*	74*	59*
